Measured values reported in the supplement of paper PMC10849652.
About 8,800 targets were measured; listed, in parts, are those with a hit and a random draw of the rest. About 0.5% of all pairs of compound and target were hits.

Columns and labels:
Assay in all cases: log2 fold change, soluble protein after heating vs DMSO (PISA); higher = thermal stabilisation; K562 lysate, 10 uM; active = over 0.2 and 3.5 SD of the protein, either way, in both replicates (recomputed)
lapatinib = compound: CS(=O)(=O)CCNCc1ccc(-c2ccc3ncnc(Nc4ccc(OCc5cccc(F)c5)c(Cl)c4)c3c2)o1 [lapatinib]
Method in brief: (§1)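 Values give the log-two fold change in thermal stability against solvent controls, from duplicates. Crude K562 extract at 1 mg/mL protein, made by dounce homogenisation in PBS pH 7.4 with 1 mM MgCl2, was treated with 10 μM compound for 30 min. After 3 min heating across 48°C-58°C, aliquots were pooled, adjusted to 0.5% NP-40 at 4°C and centrifuged at 21,000xg for 90 min. The supernatant was measured by TMTpro 16plex LC-MS/MS with channel sums equalised.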

crizotinib = compound: C[C@@H](Oc1cc(-c2cnn(C3CCNCC3)c2)cnc1N)c1c(Cl)ccc(F)c1Cl [crizotinib]
Method in brief: as §1

[1] = compound: C[C@H](C1=CC=C(C=C1)C(=O)NC2=C3C=CNC3=NC=C2)N
Method in brief: as §1

duvelisib = compound: C[C@H](Nc1ncnc2nc[nH]c12)c1cc2cccc(Cl)c2c(=O)n1-c1ccccc1 [duvelisib]
Method in brief: as §1

gandotinib = compound: Cc1cc(Nc2cc(CN3CCOCC3)c3nc(C)c(Cc4ccc(Cl)cc4F)n3n2)n[nH]1 [gandotinib]
Method in brief: as §1

doramapimod = compound: Cc1ccc(-n2nc(C(C)(C)C)cc2NC(=O)Nc2ccc(OCCN3CCOCC3)c3ccccc23)cc1 [doramapimod]
Method in brief: as §1

[2] = compound: Cc1cccc(CC(=O)N2CCc3c2ccc(-c2cn(C)c4ncnc(N)c24)c3F)n1
Method in brief: as §1

nilotinib = compound: Cc1cn(-c2cc(NC(=O)c3ccc(C)c(Nc4nccc(-c5cccnc5)n4)c3)cc(C(F)(F)F)c2)cn1 [nilotinib]
Method in brief: as §1

[3] = compound: Cc1nc(Nc2n[nH]c3c2CN(C(=O)N[C@H](CN(C)C)c2ccccc2)C3(C)C)c2sccc2n1
Method in brief: as §1

dasatinib = compound: Cc1nc(Nc2ncc(C(=O)Nc3c(C)cccc3Cl)s2)cc(N2CCN(CCO)CC2)n1 [dasatinib]
Method in brief: as §1

[4] = compound: Cc1ncc(-c2ccnc(Nc3ccc(S(C)(=O)=O)cc3)n2)n1C(C)C
Method in brief: as §1

[5] = compound: Cn1cc(-c2ccc3c(c2)CCN3C(=O)Cc2cccc(C(F)(F)F)c2)c2c(N)ncnc21
Method in brief: as §1

quisinostat = compound: Cn1cc(CNCC2CCN(c3ncc(C(=O)NO)cn3)CC2)c2ccccc21 [quisinostat]
Method in brief: as §1

tipifarnib = compound: Cn1cncc1[C@@](N)(c1ccc(Cl)cc1)c1ccc2c(c1)c(-c1cccc(Cl)c1)cc(=O)n2C [tipifarnib]
Method in brief: as §1

[6] = compound: NC(=O)Nc1cc(-c2cccc(F)c2)sc1C(=O)N[C@H]1CCCNC1
Method in brief: as §1

[7] = compound: NC(=O)c1cnc(N[C@@H]2CCCC[C@@H]2N)nc1Nc1cccc(-n2nccn2)c1
Method in brief: as §1

[8] = compound: NC1(c2ccc(-c3nc4ccn5c(=O)[nH]nc5c4cc3-c3ccccc3)cc2)CCC1
Method in brief: as §1

tozasertib = compound: Cc1cc(Nc2cc(N3CCN(C)CC3)nc(Sc3ccc(NC(=O)C4CC4)cc3)n2)n[nH]1 [tozasertib]
Method in brief: as §1

pictilisib = compound: CS(=O)(=O)N1CCN(Cc2cc3nc(-c4cccc5[nH]ncc45)nc(N4CCOCC4)c3s2)CC1 [pictilisib]
Method in brief: as §1

bafetinib = compound: Cc1ccc(NC(=O)c2ccc(CN3CC[C@H](N(C)C)C3)c(C(F)(F)F)c2)cc1Nc1nccc(-c2cncnc2)n1 [bafetinib]
Method in brief: as §1

Measured: log2 fold change

ZBTB40 (UniProt Q9NUA8)
Chain of UniProt Q9NUA8 (Q9NUA8 whole entry, looked up): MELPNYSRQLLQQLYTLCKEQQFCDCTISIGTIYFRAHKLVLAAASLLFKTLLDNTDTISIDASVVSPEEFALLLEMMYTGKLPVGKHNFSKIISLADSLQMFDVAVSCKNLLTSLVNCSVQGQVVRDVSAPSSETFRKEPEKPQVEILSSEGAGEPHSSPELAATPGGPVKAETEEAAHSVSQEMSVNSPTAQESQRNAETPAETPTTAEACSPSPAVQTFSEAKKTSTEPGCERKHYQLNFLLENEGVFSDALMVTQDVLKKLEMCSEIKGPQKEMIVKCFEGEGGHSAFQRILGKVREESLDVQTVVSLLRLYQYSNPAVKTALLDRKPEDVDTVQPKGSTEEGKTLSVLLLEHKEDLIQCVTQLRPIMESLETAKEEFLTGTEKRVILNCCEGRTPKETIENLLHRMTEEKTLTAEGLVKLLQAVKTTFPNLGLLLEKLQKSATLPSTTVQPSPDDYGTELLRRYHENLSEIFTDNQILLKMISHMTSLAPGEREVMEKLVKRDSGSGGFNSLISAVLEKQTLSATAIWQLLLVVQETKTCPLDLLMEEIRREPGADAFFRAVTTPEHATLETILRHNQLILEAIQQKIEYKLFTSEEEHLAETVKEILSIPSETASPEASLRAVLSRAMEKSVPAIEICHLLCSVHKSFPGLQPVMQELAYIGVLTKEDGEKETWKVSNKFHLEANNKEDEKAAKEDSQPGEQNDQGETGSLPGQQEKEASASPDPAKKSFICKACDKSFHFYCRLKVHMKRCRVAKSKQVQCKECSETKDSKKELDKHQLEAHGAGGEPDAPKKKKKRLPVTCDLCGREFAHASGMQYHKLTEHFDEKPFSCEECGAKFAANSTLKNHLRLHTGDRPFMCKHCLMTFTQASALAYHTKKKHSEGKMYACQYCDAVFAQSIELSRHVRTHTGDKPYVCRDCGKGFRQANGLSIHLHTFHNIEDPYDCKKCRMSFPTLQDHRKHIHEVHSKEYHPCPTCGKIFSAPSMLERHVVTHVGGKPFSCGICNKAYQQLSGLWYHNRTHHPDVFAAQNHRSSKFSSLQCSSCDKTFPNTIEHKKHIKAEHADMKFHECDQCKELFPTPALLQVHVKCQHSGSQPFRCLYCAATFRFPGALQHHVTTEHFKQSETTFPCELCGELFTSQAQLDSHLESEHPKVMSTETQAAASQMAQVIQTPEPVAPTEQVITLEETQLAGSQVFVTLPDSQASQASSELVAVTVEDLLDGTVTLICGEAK
inactive: lapatinib 0.022 | crizotinib 0.036 | [1] -0.249 | duvelisib 0.018 | gandotinib 0.219 | doramapimod -0.02 | [2] 0.004 | nilotinib -0.076 | [3] 0.29 | dasatinib -0.024 | [4] 0.086 | [5] -0.051 | quisinostat -0.01 | tipifarnib 0.078 | [6] -0.018 | [7] 0.004 | [8] 0.058

ZSCAN21 (UniProt Q9Y5A6)
Chain of UniProt Q9Y5A6 (Q9Y5A6 whole entry, looked up): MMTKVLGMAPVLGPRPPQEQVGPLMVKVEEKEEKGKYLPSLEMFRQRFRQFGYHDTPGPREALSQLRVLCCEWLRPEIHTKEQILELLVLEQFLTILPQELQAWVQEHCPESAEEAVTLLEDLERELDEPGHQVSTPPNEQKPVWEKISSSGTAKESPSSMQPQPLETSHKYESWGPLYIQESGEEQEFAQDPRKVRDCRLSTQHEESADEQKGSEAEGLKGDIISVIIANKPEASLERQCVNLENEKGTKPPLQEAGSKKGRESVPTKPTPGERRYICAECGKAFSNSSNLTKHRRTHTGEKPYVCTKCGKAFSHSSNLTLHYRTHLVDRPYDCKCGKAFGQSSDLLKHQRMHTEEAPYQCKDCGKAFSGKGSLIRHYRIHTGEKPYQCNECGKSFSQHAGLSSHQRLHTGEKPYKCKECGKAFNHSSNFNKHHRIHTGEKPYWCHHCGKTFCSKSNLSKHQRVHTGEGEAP
inactive: [1] -0.131 | gandotinib -0.108 | tozasertib -0.001 | [2] 0.068

UNKL (UniProt E9PDK2)
inactive: pictilisib -0.113 | crizotinib -0.078 | duvelisib 0.184 | tozasertib -0.039 | doramapimod 0.07 | bafetinib -0.041 | dasatinib -0.216 | [5] 0.006 | quisinostat 0.015 | [6] 0.045

VHL (UniProt P40337)
Chain of UniProt P40337 (P40337 whole entry, looked up): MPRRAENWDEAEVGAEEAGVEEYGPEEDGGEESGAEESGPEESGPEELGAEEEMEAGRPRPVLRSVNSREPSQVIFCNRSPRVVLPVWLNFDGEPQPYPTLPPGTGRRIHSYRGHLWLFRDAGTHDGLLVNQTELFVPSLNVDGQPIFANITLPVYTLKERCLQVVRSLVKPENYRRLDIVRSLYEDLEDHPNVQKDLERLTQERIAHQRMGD
inactive: pictilisib -0.003 | crizotinib 0.017 | duvelisib 0.148 | gandotinib -0.08 | tozasertib 0 | doramapimod -0.011 | bafetinib 0.092 | [2] -0.021 | nilotinib -0.01 | [3] 0.04 | dasatinib 0 | [4] -0.056 | [5] 0.079 | quisinostat -0.056 | tipifarnib 0.022 | [6] 0.077 | [8] 0.04
active: [1] -0.538

ZFYVE19 isoform 3 (UniProt Q96K21)
Chain of UniProt Q96K21 (Q96K21 whole entry, looked up): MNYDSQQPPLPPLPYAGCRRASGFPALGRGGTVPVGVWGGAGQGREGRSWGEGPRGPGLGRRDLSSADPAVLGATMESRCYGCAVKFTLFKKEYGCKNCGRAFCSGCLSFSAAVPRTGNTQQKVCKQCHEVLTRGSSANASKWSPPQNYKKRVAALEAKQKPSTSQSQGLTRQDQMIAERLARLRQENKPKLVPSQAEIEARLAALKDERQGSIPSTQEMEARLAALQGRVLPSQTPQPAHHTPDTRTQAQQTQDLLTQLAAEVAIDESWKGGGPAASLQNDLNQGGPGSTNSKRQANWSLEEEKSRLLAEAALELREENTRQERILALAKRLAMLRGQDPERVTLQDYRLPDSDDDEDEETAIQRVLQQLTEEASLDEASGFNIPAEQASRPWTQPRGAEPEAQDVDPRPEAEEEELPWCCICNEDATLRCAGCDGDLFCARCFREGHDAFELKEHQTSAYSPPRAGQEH
inactive: lapatinib 0.114 | pictilisib -0.02 | bafetinib -0.013 | [7] -0.002

UNC45A (UniProt Q9H3U1)
Chain of UniProt Q9H3U1 (Q9H3U1 whole entry, looked up): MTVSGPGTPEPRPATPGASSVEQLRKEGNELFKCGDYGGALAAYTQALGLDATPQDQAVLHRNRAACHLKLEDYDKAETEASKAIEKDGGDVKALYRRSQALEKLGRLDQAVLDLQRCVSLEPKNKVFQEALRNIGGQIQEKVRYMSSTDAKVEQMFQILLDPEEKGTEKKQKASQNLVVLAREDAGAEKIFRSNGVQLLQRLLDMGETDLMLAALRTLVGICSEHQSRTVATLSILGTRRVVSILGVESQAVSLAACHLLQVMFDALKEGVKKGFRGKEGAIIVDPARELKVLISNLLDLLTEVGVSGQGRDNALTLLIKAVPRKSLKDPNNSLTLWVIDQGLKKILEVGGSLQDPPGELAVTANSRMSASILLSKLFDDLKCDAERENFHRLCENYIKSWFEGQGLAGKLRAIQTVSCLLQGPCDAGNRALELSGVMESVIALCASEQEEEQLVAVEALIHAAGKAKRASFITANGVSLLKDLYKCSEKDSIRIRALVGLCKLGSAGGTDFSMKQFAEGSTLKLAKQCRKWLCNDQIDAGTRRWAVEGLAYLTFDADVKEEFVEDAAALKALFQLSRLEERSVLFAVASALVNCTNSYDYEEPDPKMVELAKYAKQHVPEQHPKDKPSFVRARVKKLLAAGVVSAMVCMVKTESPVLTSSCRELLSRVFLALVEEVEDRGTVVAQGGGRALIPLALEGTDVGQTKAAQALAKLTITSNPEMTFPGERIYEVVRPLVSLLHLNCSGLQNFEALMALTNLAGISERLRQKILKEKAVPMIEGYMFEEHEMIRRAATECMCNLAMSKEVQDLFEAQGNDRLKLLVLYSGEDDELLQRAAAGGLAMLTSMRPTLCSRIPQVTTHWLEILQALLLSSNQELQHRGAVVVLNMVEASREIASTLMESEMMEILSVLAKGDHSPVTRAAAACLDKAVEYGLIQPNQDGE
inactive: lapatinib -0.006 | pictilisib -0.026 | crizotinib -0.045 | [1] 0.019 | duvelisib -0.003 | gandotinib -0.111 | tozasertib 0 | doramapimod 0.027 | bafetinib -0.018 | [2] 0.021 | nilotinib -0.007 | [3] 0.003 | dasatinib -0.051 | [4] 0.018 | [5] 0.016 | quisinostat -0.047 | tipifarnib -0.015 | [6] 0.03 | [7] 0.016 | [8] -0.001
